Measurements from PubChem BioAssay.
Results filed as inconclusive are left out. Activity calls are given as the source filed them.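 How the source made its calls, unless noted: active means inhibition above the screen-wide mean plus 3 SD, about 51%; inactive means the rest.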

Columns and labels:
[1] = rapamycin-like changes in RPL19A-GFP expression – cell-based, S. cerevisiae, multiplex flow cytometry, primary screen (AID 1862; in the data active means percent of DMSO control GFP below about 86%;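 further: lower values mimic rapamycin by blocking the RPL19A rise seen in DMSO cells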); conditions: S. cerevisiae RPL19A-GFP strain, flow cytometry fluorescence, 3 h; at 10 µM; stronger effect = lower value
[2] = TOR pathway GLN3 branch reporter MEP2-GFP changes – S. cerevisiae, multiplex flow cytometry, primary screen (AID 1867;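 active means GFP response, as percent of the DMSO control, above the screen-wide mean plus 3 SD, about 139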;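 further: median GFP channel fluorescence of barcode-gated MEP2-GFP cells measured by flow cytometry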); conditions: S. cerevisiae MEP2-GFP strain, 3 h, at 10 µM, stronger effect = higher value, 100% means same as DMSO wells
[3] = TOR pathway RTG branch CIT2 reporter changes – S. cerevisiae, GFP fusion, multiplex flow cytometry, primary screen (AID 1870;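 active means percent response above a set limit, the screen-wide mean plus 3 SD, cut at about 130% in these data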;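 further: barcoded CIT2-GFP strain pooled with four other GFP strains with rapamycin as positive control; median GFP fluorescence per well over plate mean of DMSO wells so 100% = DMSO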); conditions: S. cerevisiae CIT2-GFP expression, 3 h, at 10 µM, stronger effect = higher value
[4] = TOR pathway LAP4-GFP level changes – S. cerevisiae, multiplex flow cytometry, primary screen (AID 1873;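 active means GFP signal, as percent of the solvent control, above the screen mean plus 3 SD, about 149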); conditions: S. cerevisiae LAP4-GFP expression, 3 h, at 10 µM, stronger effect = higher value
[5] = yeast AGP1-GFP level changes, GLN3 branch – cell-based, multiplex flow cytometry, S. cerevisiae, primary screen (AID 1887;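 active means GFP signal above the screen-wide mean plus 3 SD, that is over about 124.5% of the solvent control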;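 further: AGP1-GFP fusion strain of S. cerevisiae within a five-strain barcoded multiplex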); conditions: 3 h, at 10 µM, stronger effect = higher value
[6] = reduced mouse 2C T cell binding to pMHC/ICAM-1 vesicles – MLPCN validation set, flow cytometry, LFA-1/ICAM-1 modulator project, pilot screen (AID 2523;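 active means response below a set limit, under 55% cells CD8-positive and vesicle-bound, and CD8 cells' 90th-percentile brightness under 279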;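 on vesicle binding response: mean PE anti-B7-1 fluorescence of CD8+ cells relative to row control; 100% = QL9-loaded vesicles with DMSO vehicle in the same plate row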); conditions: 2C mouse CD8+ T cells, at 7 µM, stronger effect = lower value; double positive events: measured here: CD8+/vesicle+ event percentage
[7] = target: Integrin beta-1 (Homo sapiens) + Integrin alpha-4 (Homo sapiens) (UniProt P13612+P05556); test: alpha4beta1 integrin LIBS antibody binding reduction – U937 cells, HUTS-21 mAb, flow cytometry, validation set, VLA-4 allosteric modulator project, pilot screen (AID 2674;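 active means inhibition above 50%, about 3 SD of the validation set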;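 further: antibody binding induced by the VLA-4 ligand LDV present at three times its Kd; 0% = LDV ligand with antibody and no compound and 100% = antibody without LDV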); conditions: HUTS-21 LIBS mAb binding, at 6.7 µM, stronger effect = higher value, binding induced by LDV ligand
[8] = calorie-restriction mimetic ROS inhibitors, yeast – validation compound set, pilot screen (AID 2706;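 active means superoxide response below 65% of plate, a cut near 3 SD across the whole screen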;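 further: yeast exposed to compound for one week at 30 degrees C before staining; 100% = mean of all compound wells on the same plate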); conditions: S. cerevisiae aging, superoxide DHE fluorescence; at 10 µM; stronger effect = lower value
[9] = target: Beta-adrenergic receptor kinase 1 (Homo sapiens) (UniProt P25098); test: GRK2 binders displacing RNA aptamer, biochemical, validation, human GRK2, bead flow cytometry (AID 488806;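 active means aptamer binding inhibition above 30%, about 3 SD of noise from non-fluorescent compounds; inactive means inhibition at or below 30%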); conditions: bead-bound GRK2, FAM-aptamer displacement, at 10 µM, stronger effect = higher value
[10] = target: Beta-2 adrenergic receptor (Homo sapiens) (UniProt P07550); test: agonist-induced loss of surface beta2AR – cell-based, FAP fluorogen, flow cytometry, validation set, pilot screen (AID 504459;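 active means percent response above 42, roughly 3 SD of non-fluorescent test compounds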;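 further: agonist-driven loss of surface beta2AR via internalization measured by FAP dye flow cytometry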); conditions: Am2.2-beta2AR cells, at 10 µM, stronger effect = higher value
[11] = target: AP-2 complex subunit beta (Homo sapiens) (UniProt P63010); test: beta-arrestin/AP2 interaction blockers – biochemical, validation set, GST-AP2 beads, flow cytometry, pilot screen (AID 504541;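 active means inhibition above 54%, about 3 SD of non-fluorescent compounds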;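 further: AP2 carries R879A mutation and is captured from E. coli lysate; bead-bound FITC arrestin peptide fluorescence measuring arrestin peptide binding to AP2; 0% = DMSO wells and 100% = excess unlabeled arrestin peptide control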); conditions: FITC arrestin peptide, at 10 µM, stronger effect = higher value, AP2 beta2 appendage fragment, R879A mutant
[12] = cytosolic pH regulators acting via V-ATPase – S. cerevisiae, pHLuorin, HTS validation (AID 504600; in the data active means response above about 15%;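 further: plate controls were DMSO for no effect and reference compound for full effect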); conditions: V-ATPase proton transport, at 10 µM, stronger effect = higher value
[13] = tested on: anti-desmoglein-3 scFv antibody binding to human DSG3; test: blockers of pathogenic pemphigus antibody–desmoglein-3 binding – biochemical, validation compound set, bead-based, flow cytometry, pilot screen (AID 588368;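 active means binding below the plate cutoff, the plate median minus 3 SD, with a reading above zero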;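 further: signal is the median channel fluorescence of bead-bound GFP antibody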); conditions: Protein G beads, DSG3-Fc, scFv-GFP binding, at 10 µM, stronger effect = lower value
[14] = Nile Red efflux blockade in pump-expressing yeast – validation compound set, multiplex, phenotypic, pilot screen (AID 588506;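 active means efflux inhibition above 0.42, the validation set average plus 4 SD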;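 further: Nile Red retained in cells so higher fluorescence means more efflux inhibition; 0 = negative control wells and 1 = enniatin B 25 µM full block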); conditions: S. cerevisiae pump-expressing triplex, Nile Red efflux flow cytometry; at 10 µM; stronger effect = higher value; the pumps come from Candida albicans
[15] = target: ATP-binding cassette sub-family B member 6 (Homo sapiens) (UniProt Q9NP58); test: blockers of ABCB6-driven porphyrin uptake – K562-ABCB6 cells, flow cytometry, validation set, pilot screen (AID 588550); conditions: K562-ABCB6 porphyrin accumulation, 1 h, at 10 µM, stronger effect = higher value;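 further: 0% = DMSO wells and 100% = benzethonium chloride 70 µM positive control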
[16] = AML differentiation inducers, ER-HoxA9 marrow cells – cell-based, GFP/MAC1 double positive, flow cytometry, validation set, primary screen (AID 588685;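 active means differentiation response of at least 50%, scaled between solvent and reference control, from cells with both markers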;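 further: compound exposure lasts four days before antibody staining and flow analysis; 0% = DMSO wells and 100% = 5 µM fulvestrant positive control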); conditions: stronger effect = higher value, normalized: vehicle 0, fulvestrant 100

Beta-2 adrenergic receptor (Homo sapiens), sequence (P07550 whole entry, looked up): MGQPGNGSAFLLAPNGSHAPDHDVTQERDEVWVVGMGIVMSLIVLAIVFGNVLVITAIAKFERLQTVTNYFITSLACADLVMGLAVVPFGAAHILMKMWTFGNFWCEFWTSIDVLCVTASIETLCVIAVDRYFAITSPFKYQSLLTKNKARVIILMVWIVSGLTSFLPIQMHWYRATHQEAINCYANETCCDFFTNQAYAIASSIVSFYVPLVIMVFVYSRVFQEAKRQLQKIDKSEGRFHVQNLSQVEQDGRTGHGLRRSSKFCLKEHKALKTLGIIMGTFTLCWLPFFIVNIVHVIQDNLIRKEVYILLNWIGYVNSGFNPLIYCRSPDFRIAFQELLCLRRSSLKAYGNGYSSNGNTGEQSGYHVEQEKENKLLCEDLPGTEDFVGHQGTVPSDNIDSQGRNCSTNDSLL
Beta-adrenergic receptor kinase 1 (Homo sapiens), sequence (P25098 whole entry, looked up): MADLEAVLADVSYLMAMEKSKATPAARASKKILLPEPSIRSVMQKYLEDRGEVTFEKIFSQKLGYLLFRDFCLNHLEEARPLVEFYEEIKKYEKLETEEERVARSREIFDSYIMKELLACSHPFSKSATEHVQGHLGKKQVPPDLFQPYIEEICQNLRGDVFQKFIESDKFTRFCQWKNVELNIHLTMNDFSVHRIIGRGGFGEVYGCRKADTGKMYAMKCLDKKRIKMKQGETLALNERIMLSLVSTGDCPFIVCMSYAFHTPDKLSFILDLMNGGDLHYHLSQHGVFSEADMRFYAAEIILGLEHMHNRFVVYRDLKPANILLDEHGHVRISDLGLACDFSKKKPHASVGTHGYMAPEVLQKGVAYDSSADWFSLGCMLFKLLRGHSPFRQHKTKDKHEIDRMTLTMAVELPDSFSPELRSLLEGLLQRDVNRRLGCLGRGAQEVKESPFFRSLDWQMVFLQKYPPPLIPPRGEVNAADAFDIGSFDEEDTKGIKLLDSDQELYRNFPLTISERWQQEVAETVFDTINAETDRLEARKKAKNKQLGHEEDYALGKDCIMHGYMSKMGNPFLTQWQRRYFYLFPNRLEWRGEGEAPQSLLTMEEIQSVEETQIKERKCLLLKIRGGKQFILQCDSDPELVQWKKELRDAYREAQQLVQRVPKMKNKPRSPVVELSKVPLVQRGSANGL
ATP-binding cassette sub-family B member 6 (Homo sapiens), sequence (Q9NP58 whole entry, looked up): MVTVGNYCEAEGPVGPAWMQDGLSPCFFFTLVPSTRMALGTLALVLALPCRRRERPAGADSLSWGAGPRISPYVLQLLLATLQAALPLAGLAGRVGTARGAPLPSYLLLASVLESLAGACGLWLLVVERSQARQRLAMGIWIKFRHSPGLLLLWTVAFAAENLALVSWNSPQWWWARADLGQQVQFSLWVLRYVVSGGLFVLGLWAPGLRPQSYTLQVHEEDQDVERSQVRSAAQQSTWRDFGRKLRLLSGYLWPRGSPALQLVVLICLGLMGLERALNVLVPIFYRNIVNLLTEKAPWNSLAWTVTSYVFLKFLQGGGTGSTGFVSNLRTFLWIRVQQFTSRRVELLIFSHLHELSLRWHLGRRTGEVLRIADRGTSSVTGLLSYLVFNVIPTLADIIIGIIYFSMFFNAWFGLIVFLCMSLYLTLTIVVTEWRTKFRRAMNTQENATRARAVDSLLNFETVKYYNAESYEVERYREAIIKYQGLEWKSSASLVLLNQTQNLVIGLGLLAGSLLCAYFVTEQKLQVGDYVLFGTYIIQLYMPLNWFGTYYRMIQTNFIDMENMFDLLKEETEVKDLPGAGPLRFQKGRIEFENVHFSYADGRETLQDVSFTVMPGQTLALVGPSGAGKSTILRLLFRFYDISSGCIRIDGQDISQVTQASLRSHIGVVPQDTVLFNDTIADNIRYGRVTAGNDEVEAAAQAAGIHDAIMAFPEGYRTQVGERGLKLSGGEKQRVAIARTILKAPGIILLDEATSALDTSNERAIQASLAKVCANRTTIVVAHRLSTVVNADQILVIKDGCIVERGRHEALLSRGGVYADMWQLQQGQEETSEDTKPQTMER
AP-2 complex subunit beta (Homo sapiens), sequence (P63010 whole entry, looked up, the tested form may be a part, one chain of several): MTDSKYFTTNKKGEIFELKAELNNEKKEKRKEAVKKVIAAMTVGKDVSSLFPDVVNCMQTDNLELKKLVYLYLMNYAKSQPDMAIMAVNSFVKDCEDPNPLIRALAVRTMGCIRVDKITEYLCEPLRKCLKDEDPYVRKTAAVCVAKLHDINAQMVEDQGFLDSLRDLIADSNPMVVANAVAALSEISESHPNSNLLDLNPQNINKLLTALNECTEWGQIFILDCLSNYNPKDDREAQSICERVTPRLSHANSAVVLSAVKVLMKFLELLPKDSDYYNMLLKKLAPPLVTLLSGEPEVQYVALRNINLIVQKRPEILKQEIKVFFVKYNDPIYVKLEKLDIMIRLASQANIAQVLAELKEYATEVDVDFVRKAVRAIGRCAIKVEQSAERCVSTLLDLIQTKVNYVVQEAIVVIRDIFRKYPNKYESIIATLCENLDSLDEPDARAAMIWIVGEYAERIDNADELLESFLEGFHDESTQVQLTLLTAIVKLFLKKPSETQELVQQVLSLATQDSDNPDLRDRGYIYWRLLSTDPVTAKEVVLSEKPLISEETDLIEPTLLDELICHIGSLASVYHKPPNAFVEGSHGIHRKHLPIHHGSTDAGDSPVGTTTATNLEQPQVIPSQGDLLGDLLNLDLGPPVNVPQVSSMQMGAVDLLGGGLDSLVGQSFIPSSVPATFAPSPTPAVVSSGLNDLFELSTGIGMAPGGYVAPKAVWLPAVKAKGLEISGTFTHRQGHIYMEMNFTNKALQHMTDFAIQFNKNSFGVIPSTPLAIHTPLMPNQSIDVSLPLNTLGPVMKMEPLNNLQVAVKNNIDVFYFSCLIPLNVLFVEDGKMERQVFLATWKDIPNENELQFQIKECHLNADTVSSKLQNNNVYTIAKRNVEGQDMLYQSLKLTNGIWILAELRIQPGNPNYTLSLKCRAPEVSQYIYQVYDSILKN
Integrin beta-1 (Homo sapiens) + Integrin alpha-4 (Homo sapiens), sequence (P05556 whole entry, looked up): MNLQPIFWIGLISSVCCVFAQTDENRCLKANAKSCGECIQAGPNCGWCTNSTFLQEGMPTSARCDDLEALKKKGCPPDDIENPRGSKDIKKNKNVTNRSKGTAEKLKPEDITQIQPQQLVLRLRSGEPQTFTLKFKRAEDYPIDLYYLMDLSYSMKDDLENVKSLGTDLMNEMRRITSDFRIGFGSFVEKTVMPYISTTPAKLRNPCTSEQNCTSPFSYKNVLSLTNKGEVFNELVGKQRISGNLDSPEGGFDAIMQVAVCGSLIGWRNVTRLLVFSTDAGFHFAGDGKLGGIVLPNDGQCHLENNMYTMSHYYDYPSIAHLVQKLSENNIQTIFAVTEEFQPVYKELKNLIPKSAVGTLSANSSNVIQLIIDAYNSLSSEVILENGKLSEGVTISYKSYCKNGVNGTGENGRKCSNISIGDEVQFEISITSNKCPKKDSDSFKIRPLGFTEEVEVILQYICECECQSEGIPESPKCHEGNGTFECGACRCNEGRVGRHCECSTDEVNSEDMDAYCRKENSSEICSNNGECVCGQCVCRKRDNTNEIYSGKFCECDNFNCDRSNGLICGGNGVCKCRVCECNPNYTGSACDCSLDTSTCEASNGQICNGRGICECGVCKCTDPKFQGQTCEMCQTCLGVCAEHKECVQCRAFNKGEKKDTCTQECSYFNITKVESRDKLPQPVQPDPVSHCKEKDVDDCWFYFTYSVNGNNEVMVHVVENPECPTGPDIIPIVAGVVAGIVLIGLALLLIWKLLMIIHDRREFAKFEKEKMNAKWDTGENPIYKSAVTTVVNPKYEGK
Integrin beta-1 (Homo sapiens) + Integrin alpha-4 (Homo sapiens), sequence (P13612 whole entry, looked up): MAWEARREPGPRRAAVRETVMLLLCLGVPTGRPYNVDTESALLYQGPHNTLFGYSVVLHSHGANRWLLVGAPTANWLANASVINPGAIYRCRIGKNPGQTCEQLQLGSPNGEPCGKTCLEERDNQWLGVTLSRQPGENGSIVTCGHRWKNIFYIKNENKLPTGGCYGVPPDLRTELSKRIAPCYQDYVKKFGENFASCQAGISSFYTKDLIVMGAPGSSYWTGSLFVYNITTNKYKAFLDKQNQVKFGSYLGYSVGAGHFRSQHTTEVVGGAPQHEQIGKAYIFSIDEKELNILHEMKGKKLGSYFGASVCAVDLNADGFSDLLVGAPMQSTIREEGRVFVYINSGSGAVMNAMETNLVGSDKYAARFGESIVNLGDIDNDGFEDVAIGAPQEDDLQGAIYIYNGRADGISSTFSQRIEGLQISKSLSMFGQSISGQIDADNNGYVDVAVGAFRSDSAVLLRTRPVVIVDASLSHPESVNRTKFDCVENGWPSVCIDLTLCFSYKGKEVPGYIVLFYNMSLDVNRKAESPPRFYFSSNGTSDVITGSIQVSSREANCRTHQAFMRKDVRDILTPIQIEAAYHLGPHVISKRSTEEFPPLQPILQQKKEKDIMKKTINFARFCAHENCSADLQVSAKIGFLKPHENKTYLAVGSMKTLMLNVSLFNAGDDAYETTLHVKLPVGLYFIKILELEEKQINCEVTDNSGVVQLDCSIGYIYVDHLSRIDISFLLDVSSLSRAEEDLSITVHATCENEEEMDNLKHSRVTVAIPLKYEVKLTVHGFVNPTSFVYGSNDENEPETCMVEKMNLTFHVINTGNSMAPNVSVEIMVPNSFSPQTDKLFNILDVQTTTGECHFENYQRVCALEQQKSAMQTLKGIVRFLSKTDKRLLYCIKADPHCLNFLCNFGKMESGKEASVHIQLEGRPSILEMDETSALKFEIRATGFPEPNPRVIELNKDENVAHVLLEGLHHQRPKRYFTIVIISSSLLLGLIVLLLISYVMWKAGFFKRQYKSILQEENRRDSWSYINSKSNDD

SMILES	percent of DMSO control GFP [1]	GFP response vs DMSO [2]	percent response of DMSO control [3]	GFP response vs DMSO [4]	GFP response, % of DMSO [5]	double positive events [6] [%]	vesicle binding response [6]	inhibition [7]	superoxide response (% of plate) [8]	aptamer binding inhibition [9]	response [10]	inhibition [11]	response [12]	binding (% of control) [13]	efflux inhibition (fraction of control) [14]	inhibition [15]	differentiation response [16]
O=C(/C=C/c1ccc(F)cc1)N1CC[C@@]2(O)CCCC[C@H]2C1	96.7% (inactive)	112% (inactive)	89.1% (inactive)	125% (inactive)	96.5% (inactive)	61.1	198% (inactive)	-4.52% (inactive)	98.4% (inactive)	3% (inactive)	15.3% (inactive)	-5.97% (inactive)	10.1% (inactive)	98% (inactive)	-0.13 (inactive)	7% (inactive)	-13.6% (inactive)
O=C(N/N=C/c1ccc([N+](=O)[O-])o1)c1ccc(O)cc1	103% (inactive)	118% (inactive)	112% (inactive)	77.6% (inactive)	97.5% (inactive)	47.6	209% (inactive)	-21.7% (inactive)	136% (inactive)	-1% (inactive)	-5.96% (inactive)	-8.31% (inactive)	4% (inactive)	110% (inactive)	0.12 (inactive)	8% (inactive)	14.7% (inactive)
Cc1ccccc1C(=O)NCC(=O)O	103% (inactive)	107% (inactive)	103% (inactive)	93.7% (inactive)	105% (inactive)	61.4	130% (inactive)	0.25% (inactive)	102% (inactive)	5% (inactive)	2.69% (inactive)	-5.73% (inactive)	109% (active)	103% (inactive)	0.31 (inactive)	-7% (inactive)	-13.3% (inactive)
CCn1ccnc1CN(C)Cc1cn(-c2cccc(C)c2)nc1-c1cccc(F)c1	104% (inactive)	95.6% (inactive)	108% (inactive)	92.6% (inactive)	104% (inactive)	63.6	145% (inactive)	-7.79% (inactive)	102% (inactive)	4% (inactive)	-10.5% (inactive)	-10.8% (inactive)	3.23% (inactive)	105% (inactive)	0.11 (inactive)	21% (inactive)	-14.8% (inactive)
O=C(Nc1ccc(F)c([N+](=O)[O-])c1)c1ccc2c(c1)OCCO2	106% (inactive)	103% (inactive)	104% (inactive)	108% (inactive)	100% (inactive)	63	5830% (inactive)	-1.49% (inactive)	94% (inactive)	2% (inactive)	1.51% (inactive)	-13.5% (inactive)	3.69% (inactive)	92.4% (inactive)	-0.01 (inactive)	15% (inactive)	5.13% (inactive)
O=C1CC(c2ccc(OCCCCCOc3ccc(C4CC(=O)NC4=O)cc3)cc2)C(=O)N1 (stereo not drawn)	105% (inactive)	98.3% (inactive)	97.8% (inactive)	82.8% (inactive)	92.9% (inactive)	63.3	1500% (inactive)	15.1% (inactive)	95% (inactive)	3% (inactive)	4.67% (inactive)	-7.1% (inactive)	2.37% (inactive)	101% (inactive)	0.11 (inactive)	11% (inactive)	24.7% (inactive)
CC(=O)Nc1c(I)c(NC(C)=O)c(I)c(C(=O)O)c1I	89.3% (inactive)	123% (inactive)	104% (inactive)	78.1% (inactive)	94% (inactive)	58.9	171% (inactive)	10.3% (inactive)	103% (inactive)	-1% (inactive)	-8.3% (inactive)	2.48% (inactive)	1.06% (inactive)	95% (inactive)	0.12 (inactive)	9% (inactive)	2.46% (inactive)
CC1(C)CC(O)(CNCc2ccc3c(c2)OCO3)CCO1 (stereo not drawn)	103% (inactive)	102% (inactive)	101% (inactive)	106% (inactive)	105% (inactive)	66.2	192% (inactive)	15.9% (inactive)	104% (inactive)	1% (inactive)	-24.4% (inactive)	44.7% (inactive)	-2.49% (inactive)	104% (inactive)	-0.04 (inactive)	2% (inactive)	0.92% (inactive)
Cc1cc(OCC(=O)C(C)(C)C)c2c(C)c(C)c(=O)oc2c1	102% (inactive)	103% (inactive)	94.8% (inactive)	118% (inactive)	98.8% (inactive)	60.4	213% (inactive)	2.3% (inactive)	102% (inactive)	7% (inactive)	-4.14% (inactive)	27.4% (inactive)	-7.2% (inactive)	101% (inactive)	0.26 (inactive)	3% (inactive)	4% (inactive)
COc1cccc(=O)c2c(C)n(CC(=O)c3ccccc3)c(C)c12	100% (inactive)	102% (inactive)	95.1% (inactive)	113% (inactive)	113% (inactive)	58.2	203% (inactive)	-72.7% (inactive)	96.3% (inactive)	-1% (inactive)	-13.2% (inactive)	-9.87% (inactive)	2.5% (inactive)	98.8% (inactive)	0.33 (inactive)	-32% (inactive)	-2.03% (inactive)
O=C1C(O)CC2c3ccccc3CC3(CCCC3)N12 (stereo not drawn)	100% (inactive)	104% (inactive)	105% (inactive)	114% (inactive)	100% (inactive)	61.4	247% (inactive)	-0.43% (inactive)	106% (inactive)	1% (inactive)	48% (active)	-6.78% (inactive)	0.88% (inactive)	99.9% (inactive)	0.08 (inactive)	-110% (inactive)	-18.4% (inactive)
COc1ccc(CCNc2ncnc3c2[nH]c2cc(OC)c(OC)cc23)cc1OC	97.2% (inactive)	126% (inactive)	111% (inactive)	82.5% (inactive)	98.7% (inactive)	64	178% (inactive)	0.64% (inactive)	97.5% (inactive)	2% (inactive)	19.8% (inactive)	-1.78% (inactive)	3.11% (inactive)	101% (inactive)	-0.06 (inactive)	10% (inactive)	-0.82% (inactive)
O=C(OCCN1CCOCC1)c1cccs1	104% (inactive)	98.3% (inactive)	113% (inactive)	94.7% (inactive)	103% (inactive)	64.9	260% (inactive)	-3.57% (inactive)	88.9% (inactive)	2% (inactive)	-11.6% (inactive)	-4.4% (inactive)	0.26% (inactive)	91.9% (inactive)	0.02 (inactive)	1% (inactive)	0.24% (inactive)
O=CNC1CCCc2c1[nH]c1ccc(Cl)cc21 (stereo not drawn)	101% (inactive)	96.2% (inactive)	100% (inactive)	89.4% (inactive)	98.3% (inactive)	64.4	173% (inactive)	-5.64% (inactive)	113% (inactive)	2% (inactive)	3.11% (inactive)	-3.47% (inactive)	0.49% (inactive)	95.9% (inactive)	-0.04 (inactive)	-3% (inactive)	8.06% (inactive)
COc1cc2cc(C)nc(Cc3cccc4ccccc34)c2cc1OC	102% (inactive)	105% (inactive)	98.2% (inactive)	82.3% (inactive)	97.7% (inactive)	59.9	204% (inactive)	1.12% (inactive)	95.6% (inactive)	3% (inactive)	9.84% (inactive)	8.39% (inactive)	-0.08% (inactive)	101% (inactive)	0.04 (inactive)	-9% (inactive)	4.21% (inactive)
CC(C)NS(=O)(=O)c1ccc(OCC(=O)Nc2cccc(F)c2)cc1	101% (inactive)	98.7% (inactive)	106% (inactive)	89.3% (inactive)	92.4% (inactive)	59.7	143% (inactive)	-11.8% (inactive)	95.1% (inactive)	3% (inactive)	3.73% (inactive)	5.6% (inactive)	-2.45% (inactive)	98.5% (inactive)	0.22 (inactive)	7% (inactive)	-10.4% (inactive)
CC(=O)NC(Cc1ccccc1)C(=O)OCC(=O)c1ccccc1 (stereo not drawn)	96% (inactive)	102% (inactive)	88.6% (inactive)	106% (inactive)	100% (inactive)	65.2	144% (inactive)	9.1% (inactive)	111% (inactive)	3% (inactive)	-9.61% (inactive)	9.32% (inactive)	3.98% (inactive)	105% (inactive)	0 (inactive)	6% (inactive)	-21.7% (inactive)
Cc1cc(NS(=O)(=O)c2ccc(N)cc2)no1	103% (inactive)	98.7% (inactive)	107% (inactive)	102% (inactive)	113% (inactive)	63.3	121% (inactive)	15% (inactive)	99.6% (inactive)	-1% (inactive)	5.64% (inactive)	-2.38% (inactive)	-1.68% (inactive)	99.2% (inactive)	-0.16 (inactive)	4% (inactive)	-11.9% (inactive)
CC(=O)CCc1c(C)c2cccc(C)c2[nH]c1=O	104% (inactive)	99.6% (inactive)	103% (inactive)	97.4% (inactive)	98.8% (inactive)	56.4	269% (inactive)	-9.98% (inactive)	105% (inactive)	1% (inactive)	-3.42% (inactive)	-3.21% (inactive)	-0.84% (inactive)	95.5% (inactive)	-0.03 (inactive)	9% (inactive)	-18.4% (inactive)
